Screening data: PubChem BioAssay, several laboratories
Only some compounds are listed: those with a hit (about 7% of all), similar ones and a draw of the others.
GRIN3A LBD mod: binders of NR3A ligand-binding domain, primary screen, biophysical, differential scanning fluorimetry, uHTS. AID 1259313, 2017. Tm shift relative to glycine control, % at 25 µM. 340,000 compounds, 2.5% hits. NR3A LBD differential scanning fluorimetry, Tm shift; 0% = protein alone, 100% = glycine-bound protein;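 active = melting temperature shift of at least 10% of the positive control shift, at one fixed dose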
proKLK7 act: proKLK7 zymogen activators, primary screen, biochemical, fluorescence intensity; AID 652039, 2013; activation, % at 7 µM; 370,000 compounds, 0.9% hits; purified proKLK7, EDANS-DABCYL substrate fluorescence; 100% is mature enzyme control, 0% vehicle;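 active = activation above the mean of all tested compounds plus 3 SD, computed per campaign excluding outliers beyond control limits, cut at about 13% in these data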
rCAG RNA binder: binders of r(CAG) RNA repeats, primary screen, biochemical, fluorescence | r(CAG) RNA repeat, TO-PRO-1 dye displacement fluorescence | 370,000 compounds, 1.3% hits | inhibition, % at 3 µM | AID 651821, 2012;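 active = inhibition above the plate cutoff, the mean of all test compounds on that plate plus 3 SD, cut at about 35% in these data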;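 note: 0% = DMSO alone and 100% = 100 µM mitoxantrone as full dye displacement; higher means more dye released from RNA so lower well fluorescence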
ADAM17 inh: ADAM17 inhibitors, primary screen, biochemical, QFRET | Disintegrin and metalloproteinase domain-containing protein 17 (Homo sapiens), P78536 | recombinant ADAM17, EDANS/DABCYL FRET peptide cleavage | inhibition, % at 6.95 µM | 370,000 compounds, 0.83% hits | AID 720648, 2013;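 active = inhibition above the mean of compounds lying between control limits plus 3 SD, set per campaign, cut at about 8.5% in these data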;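 note: 0% = DMSO-only wells as the low control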
AHR activator: AHR activators, primary screen, cell-based, luminescence, luciferase reporter, human | activation, % at 5 µM | 320,000 compounds, 2.5% hits | AHR-responsive luciferase reporter cells; in the data active = activation above about 47%;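 note: 0% = vehicle wells and 100% = reference agonist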
ADAM10 inh: human ADAM10 inhibitors, primary screen, biochemical, QFRET, HTS; recombinant ADAM10, EDANS/DABCYL FRET peptide cleavage, 3 h; Disintegrin and metalloproteinase domain-containing protein 10 (Homo sapiens), O14672; 370,000 compounds, 0.62% hits; inhibition, % at 7 µM; AID 720582, 2013;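 active = inhibition above a per-campaign cutoff equal to the mean of compounds falling between control-based bounds plus 3 SD, cut at about 20% in these data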;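 note: 0% = DMSO wells while the 100% control is not disclosed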
Target sequence (O14672 214-748 limits assumed): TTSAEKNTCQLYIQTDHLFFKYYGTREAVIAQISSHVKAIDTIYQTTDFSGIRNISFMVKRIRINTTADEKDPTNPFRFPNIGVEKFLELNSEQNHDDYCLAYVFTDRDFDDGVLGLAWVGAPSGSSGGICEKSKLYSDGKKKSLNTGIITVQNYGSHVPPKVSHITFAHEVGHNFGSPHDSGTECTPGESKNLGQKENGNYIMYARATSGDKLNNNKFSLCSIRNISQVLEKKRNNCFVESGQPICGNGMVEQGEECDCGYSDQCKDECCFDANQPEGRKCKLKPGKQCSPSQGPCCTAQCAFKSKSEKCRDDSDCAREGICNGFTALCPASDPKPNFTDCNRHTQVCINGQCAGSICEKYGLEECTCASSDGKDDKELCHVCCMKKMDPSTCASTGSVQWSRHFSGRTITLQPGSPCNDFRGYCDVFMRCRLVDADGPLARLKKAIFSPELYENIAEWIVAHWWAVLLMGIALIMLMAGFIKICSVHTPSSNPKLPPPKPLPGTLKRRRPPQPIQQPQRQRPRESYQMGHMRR
* marks the source's active call; other numbers are inactive results; · = no result shown.

SMILES	GRIN3A LBD mod	proKLK7 act	rCAG RNA binder	ADAM17 inh	AHR activator	ADAM10 inh
COc1cc2ccccc2cc1C(=O)Nc1ccc(N2CCN(C)CC2)cc1	1	0	-3	-2	33	-5
Cn1nc(C(F)(F)F)cc1C(=O)Nc1ccc(Cl)cc1	-1	0	1	8	69*	13
Cc1ccc(O)c(-c2cc(-c3ccccc3[N+](=O)[O-])[nH]n2)c1	-6	0	15	4	25	15
CCOC(=O)c1c(NC(=O)C2C3CCC(O3)C2C(=O)O)sc(C)c1-c1ccc(F)cc1 (configuration not stated)	-2	0	17	-7	-3	-4
O=C(OCC#CCSc1nnc(-c2ccccc2)o1)c1ccc(F)cc1	·	·	·	-1	·	4
Nc1n[nH]c2cc(=O)n(-c3cccc(C(F)(F)F)c3)nc12	-1	1	4	-4	1	-6
Cc1ccc2ncccc2c1	0	0	1	-2	0	-12
COc1cc(NS(=O)(=O)c2ccc(NC(=O)/C=C/c3cccc([N+](=O)[O-])c3)cc2)ncn1	2	0	1	-2	104*	-19
Cn1c(=O)n(CCOc2ccc(Cl)cc2Cl)c2ccccc21	8	0	-3	-4	2	5
C=CCn1c(NC(=O)c2ccco2)nc2ccccc21	3	1	-1	0	68*	-2
OC(c1ccc(F)c(F)c1)c1ncc(-c2cccc(F)c2)[nH]1 (configuration not stated)	·	0	2	3	·	5
O=C(O)CC(NC(=O)c1ccccc1NC(=O)c1ccccc1)C(=O)O (configuration not stated)	28*	0	1	-8	-2	-5
Cc1cc(C(=O)N2CCC2(C)C(=O)NCCC#N)nn1C (configuration not stated)	·	0	1	-3	·	-4
Nc1nc2c(ncn2[C@@H]2O[C@H](C(=O)N[C@@H](Cc3ccccc3)C(=O)NCc3ccc4c(c3)OCO4)[C@@H](O)[C@H]2O)c(=O)[nH]1	·	0	7	3	·	4
CC(=O)NC1CCCCN(C)C1=O (configuration not stated)	·	0	2	-4	·	-6
O=[N+]([O-])c1cccc(C=NNc2ccccc2)c1	34*	0	2	-2	·	-17
O=C(/C=C/c1ccccc1O)c1ccco1	23*	1	0	3	-5	1
COc1ccc(/C=N\Nc2ccccc2[N+](=O)[O-])c(C(=O)O)c1OC	0	0	5	0	5	0
O=C(NCc1ccccc1)c1cccc(NC(=O)C2CCCC2)c1	-2	0	0	-4	·	-14
O=[N+]([O-])c1ccc(C2Oc3ccccc3C3CC(c4ccccc4)=NN32)s1 (configuration not stated)	·	·	·	·	59*	·
COCc1cn(-c2ccc3c(c2)[C@@]2(CC(=O)N(C)C2c2ccccc2)C(=O)N3CC(C)C)nn1 (some centres not stated)	·	0	-3	1	·	3
O=C(NC1CC1)C(=O)c1c[nH]c2ccccc12	0	-1	-4	-5	63*	-4
COc1cccc(C(=O)Nc2ccncc2)c1	·	·	·	·	5	·
O=C(NC1CCCCN(Cc2ccc(OC(F)(F)F)cc2)C1=O)c1ccc(F)c(F)c1 (configuration not stated)	·	0	-2	0	·	1
O=C(Cn1c(/C=C/c2ccccc2)nc2ccccc21)Nc1ccc(F)cc1	14*	-55	15	-159	13	-465
SMILES	GRIN3A LBD mod	proKLK7 act	rCAG RNA binder	ADAM17 inh	AHR activator	ADAM10 inh
CCOC(=O)N1CCN(S(=O)(=O)N2CCCC(C(=O)NCc3ccccc3OCC)C2)CC1 (configuration not stated)	·	0	1	1	·	0
CN(C)CCN(C(=O)/C=C/c1cccs1)c1nc2ccc(F)cc2s1	-5	-75	-2	-11	49*	-24
Cc1ccn2cc(-c3ccc(NC(=O)c4ccco4)cc3)nc2c1	29*	0	-1	-2	-4	-7
CCCCCCCCN1C(=O)[C@@H](CC(=O)N2CCCCC2)C[C@@]2(C(=O)OC)C1=C[C@H](C1CCCC1)O[C@@H]2C	·	0	3	-2	·	-2
CCCCCCCCN1C(=O)[C@@H](CC(=O)N2CCCC2)C[C@@]2(C(=O)OC)C1=C[C@H](C(C)C)O[C@@H]2C1CC1	·	0	5	3	·	10
O=C(CN1c2ccccc2Sc2ccccc21)NNC(=O)Nc1ccc(Cl)c(Cl)c1	16*	0	4	-3	5	-4
O=C(Nc1ccc(F)c(Cl)c1)c1ccc2c(c1)OCO2	-2	0	1	-2	8	2
O=C(NCc1ccc(Cl)cc1)c1csc(-c2cccnc2)n1	-1	0	-3	-4	52*	-2
COc1ccc(OC)c(C2=C[N+](=O)C(C)(C)C(C)(C)N2[O-])c1	-2	0	-1	-2	0	3
CC(NC(=O)C=Cc1ccco1)C(=O)NC(Cc1ccccc1)C(N)=O (configuration not stated)	·	0	6	-1	·	-1
O=C(c1cccc(F)c1F)N1CCCc2ccccc21	-1	0	-5	-2	51*	-3
COc1ccc(CCNc2nc(-c3ccncc3)cs2)cc1OC	-3	0	-7	-2	66*	4
CC(C)Oc1ccccc1/C=N/Nc1ccccc1[N+](=O)[O-]	-7	0	9	-3	55*	0
O=C(NNC(=O)c1ccc2nonc2c1)Nc1ccc(Cl)cc1	-5	0	9	3	77*	5
COc1ccc(O)c(CNn2c(-c3ccc(Br)cc3)nc3ccccc3c2=O)c1	-9	1	0	-41	62*	12
S=C(NC1CCCCC1)N1CCc2ccccc2C1	11*	0	-6	3	4	0
COc1ccc(NC(=O)c2ccc(-c3ccc(OC)cc3)s2)cc1	22*	0	1	-4	4	-21
O=C(Cn1cnc2c(nnn2Cc2ccccc2)c1=O)c1ccccc1	12*	1	4	1	0	-1
Cc1cccnc1Nc1nc(-c2ccc(O)cc2O)cs1	25*	3	31	0	61*	-4
COC(=O)C1CN(Cc2ccccc2)CCS(=O)(=O)N1Cc1cn(Cc2cccc(Cl)c2)nn1 (configuration not stated)	·	0	11	0	·	1
CCCSc1nsc(NC(=O)C(c2ccccc2)c2ccccc2)n1	18*	·	·	·	1	·
O=C(CCN1C(=O)/C(=C\c2ccc(F)cc2)SC1=S)Nc1ccc(O)cc1	8	0	5	-1	0	-2
COCc1cc(C)nc2sc(C(=O)OC(C)C)c(N)c12	-3	0	-5	-16	72*	-39
